# PubChem BioAssay (Tox21)
# Inconclusive results are not listed. Values without a mark were called inactive. Active and inactive are the calls of the source. Calls follow the shape of the dose curve; as a rule, active = well fitted inhibition curve with a large enough effect in the repeat runs; inconclusive = weak or mixed curves; inactive = flat fitted curve, though single readings scatter.
# Test: qHTS assay to identify small molecule HDAC inhibitors (AID 1259364); also: nearly all actives have a fitted effect of over 45% in size; as to activity change, negative = inhibition: top concentration of the series differs between compounds
# Details: HCT-116 HDAC-Glo I/II luminescence, 2 h; series mostly up to 92.4 µM; activity change, negative = inhibition: at the top concentration
# Description: U.S. Tox21 Program National Center for Advancing Translational Sciences [NCATS] NIH Chemical Genomics Center [NCGC] U.S. Environmental Protection Agency [EPA] National Institutes of Environmental Health Sciences [NIEHS] National Toxicology Program [NTP] U.S. Food and Drug Administration [FDA] Tox21 Assay Overview: Histone deacetylases (HDACs) are a group of epigenetic enzymes that regulate gene expression by histone deacetylation. HDACs are capable of introducing epigenetic modifications and such aberrations contribute to the onset and progression of several human diseases, thus making HDACs a popular therapeutic target. For identifying endogenous class I/II HDAC inhibitors a homogenous, luminogenic HDAC I/II cell based assay was used to measure the relative activity of class I and II HDACs from cells. Wild type HCT-116 cells were used to screen Tox21 libraries for identifying class I/II HDAC inhibitors.
# Tox21 Assay Protocol Summary: HCT-116 cells were dispensed at 1,500 per well in 5uL of culture medium into white solid bottom 1536-well plates (Greiner Bio-One, Monroe, NC) using a Multidrop Combi (Thermo Scientific, Waltham, MA) dispenser. The assay plates were incubated at 37 C and 5% CO2 for an overnight, and then 23nL of compounds dissolved in DMSO and positive control were transferred using a Pintool station (Wako, San Diego, CA). The assay plates were incubated at 37C and 5% CO2 for 2hr. After compound treatment, 4uL of HDAC-Glo reagent (Promega Corporation, Madison, WI) was added to each well of the assay plates using Flying Reagent Dispenser (FRD, Aurora Discovery, San Diego, CA) and incubated the assay plates at room temperature for 30min. The luminescence signal was quantified using a ViewLux plate reader (Perkin Elmer, Shelton, CT).
# % is scaled to controls: 0 for no effect and ±100 for the full control effect; potency is read from the fitted curve at half-maximal effect.
SMILES,"activity change, negative = inhibition",Potency
C=CC(C)(CCC=C(C)C)OC(=O)C(C)C (stereo not given),2.4%,
CC12CCCC=C1C(=O)OC2=O (stereo not given),0.211%,
OCCC(F)(F)C(F)(F)C(F)(F)C(F)(F)C(F)(F)C(F)(F)F,-2.07%,
CN(C)c1cc(NC(=O)CNC(C)(C)C)c(O)c2c1C[C@H]1C[C@H]3[C@H](N(C)C)C(=O)C(C(N)=O)=C(O)[C@@]3(O)C(=O)C1=C2O,-5.18% [at 42.5 µM],
N=C(N)N1CCc2ccccc2C1,3.09% [at 8.39 µM],
COc1cc(NS(=O)(=O)c2ccc(N)cc2)ncn1,7.42% [at 42.5 µM],
Cc1nnc(C(=O)NC(C)(C)c2nc(C(=O)NCc3ccc(F)cc3)c(O)c(=O)n2C)o1,0.295% [at 42.5 µM],
Cc1cc(C)c(N)c(Cl)c1,1.12%,
Cc1cc(N)no1,0.287%,
O=C(O)Cc1ccccc1Oc1ccc(Cl)cc1Cl,3.55% [at 42.5 µM],
COc1ccc(Cl)cc1C,3.54%,
CCOC(=O)c1ccc(N(C)C)cc1,,9.69 µM (active)
CC(C)C(C)C,-4.09%,
CCN1CCN(C(=O)N[C@@H](C(=O)N[C@@H]2C(=O)N3[C@@H]2SC(C)(C)[C@H]3C(=O)O)c2ccccc2)C(=O)C1=O,-1.89% [at 42.5 µM],
C/C=C(\C)C(=O)OC/C=C(\C)CCC=C(C)C,-5.7%,
Cc1ccc(N)nc1,3.04%,
COC(=O)c1ccc(C(=O)O)cc1,-4.96%,
O=C1Nc2ccccc2C1=O,1.85%,
CC(C)(C)C(=O)CCc1ccc(Cl)cc1,-0.0822%,
CC(C)(O)c1ccc(C(C)(C)O)cc1,0.462%,

SMILES,"activity change, negative = inhibition",Potency
CC(C)c1cc(C(C)C)cc(C(C)C)c1,1.96%,
CCC(C)SSC(C)CC (stereo not given),-6.72%,
COc1cc(OC)cc(OC)c1,-2.53% [at 42.5 µM],
CCC(C)c1nccnc1OC (stereo not given),1.49%,
CCOC(=O)[C@H](CCc1ccccc1)N[C@H]1CS[C@H](c2cccs2)CN(CC(=O)O)C1=O,16.5% [at 42.5 µM],
C=CC(=O)OCC[N+](C)(C)C,-5.12%,
CC[N+](C)(CC)CC,-4.27%,
C[C@@H]1CC[C@@]2(OC1)O[C@H]1C[C@H]3[C@@H]4CC[C@H]5C[C@@H](O)CC[C@]5(C)[C@H]4CC(=O)[C@]3(C)[C@H]1[C@@H]2C,8.02% [at 8.39 µM],
CC(=O)SC[C@@H](C)C(=O)N1CCC[C@H]1C(=O)N[C@@H](Cc1ccccc1)C(=O)O,-1.31% [at 42.5 µM],
CCCCN(CCCC)CCCCCCN(CCCC)CCCC,9.96%,
CCc1ccc(CC)cc1,2.45%,
Cc1cc(C)c(C)c(C)c1,0.952%,
O=S(=O)(O)c1ccc(Cl)cc1,5.46%,
CCCCCCCCS(=O)(=O)O,5.35%,
C=COCCCCO,5.54%,
CCO/C=C1\N=C(c2ccccc2)OC1=O,3.77%,
COc1ccccc1N1CCN(CC(O)COc2cc(OC)c(OC)c(OC)c2)CC1 (stereo not given),3.82% [at 42.5 µM],
CC(C)(O)CCCC1=CCC(C=O)CC1 (stereo not given),-8.11%,
O=C(c1ccccc1)c1cccc(O)c1,-22%,
CC(C)(C)OC=O,9.67%,
